Data as given in the supplement of paper PMC12350171.
Counter-ions that a name gives are not always drawn.

Assays:
Details in all cases: 20 µM
[1] = tested on: Salmonella enterica typhimurium; experiment: growth AUC normalised to DMSO control (fraction of control); higher = less growth inhibition, active = hit call of the paper
Summary of the method: (§1)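 For the AUC endpoint, growth curves were integrated by the trapezoidal rule up to the exponential-to-stationary transition and normalised to DMSO controls on the same plate. The curves came from OD578 readings taken hourly for 24 h, in three biological replicates. Pathogens had been passaged anaerobically twice and inoculated at an OD578 of 0.01 into pre-reduced mGAM plates carrying 20 μM compound and 1% DMSO, sealed with breathable membranes. Medium for Haemophilus parainfluenzae also contained hemin and NAD.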

Shigella flexneri = experiment: as above
Summary of the method: as §1

Vibrio cholerae = experiment: as above
Summary of the method: as §1

[2] = tested on: Yersinia pseudotuberculosis; experiment: as above
Summary of the method: as §1

P. vulgatus RND KO = experiment: growth AUC normalised to DMSO control (median) (fraction of control); higher = less growth inhibition, active = hit call of the paper
Summary of the method: (§2)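 For normalised area under the curve, growth curves were truncated at entry into stationary phase, integrated by the trapezoidal rule and divided against vehicle wells on the same plate. The curves came from strains passaged twice overnight without oxygen and then grown in mGAM in 96-well plates at a starting OD578 of 0.01. Each well held an approved-drug library compound at 20 μM with 1% DMSO, and OD578 was read hourly for 24 h in an anaerobic incubator. Values are medians of three biological replicates.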

P. vulgatus WT = experiment: as above
Summary of the method: as §2

[3] = tested on: S. enterica typhimurium WT; experiment: as above
Summary of the method: as §2

[4] = tested on: S. enterica typhimurium tolC KO; experiment: as above
Summary of the method: as §2

Measured: growth AUC normalised to DMSO control
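For growth AUC normalised to DMSO control (median) in this document: active when median AUC fell below 0.1.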

O=C1CCC(N2C(=O)c3ccccc3C2=O)C(=O)N1 (stereo unspecified) [Thalidomide]
inactive: [1] 0.994 | Shigella flexneri 0.971 | Vibrio cholerae 0.996 | [2] 0.988 | P. vulgatus RND KO 0.999 | P. vulgatus WT 1.01 | [3] 1 | [4] 1

CC(C)NCC(O)COc1ccc(COCCOC(C)C)cc1 (stereo unspecified) [Bisoprolol hemifumarate]
inactive: [1] 1.03 | Shigella flexneri 1.03 | Vibrio cholerae 1.05 | [2] 1.02 | P. vulgatus RND KO 1.02 | P. vulgatus WT 1.08 | [3] 1.01 | [4] 1.01

COc1ccc(CN(CCN(C)C)c2ccccn2)cc1 [Pyrilamine maleate]
inactive: [1] 0.974 | Shigella flexneri 0.995 | Vibrio cholerae 0.969 | [2] 1.01 | P. vulgatus RND KO 0.986 | P. vulgatus WT 0.979 | [3] 0.993 | [4] 0.987

CC1=C(CC(=O)O)c2cc(F)ccc2/C1=C\c1ccc([S+](C)[O-])cc1 (stereo unspecified) [Sulindac]
inactive: [1] 0.976 | Shigella flexneri 0.994 | Vibrio cholerae 1.01 | [2] 1.03 | P. vulgatus RND KO 0.996 | P. vulgatus WT 0.968 | [3] 1 | [4] 0.984

C[C@]12CC[C@@H]3c4ccc(OS(=O)(=O)O)cc4CC[C@H]3[C@@H]1CCC2=O [Estropipate piperazine salt]
inactive: [1] 0.985 | Shigella flexneri 0.974 | Vibrio cholerae 0.991 | [2] 0.965 | P. vulgatus RND KO 0.987 | P. vulgatus WT 0.983 | [3] 0.997 | [4] 0.996

CCCCOc1ccc(C(=O)CCN2CCCCC2)cc1 [Dyclonine hydrochloride]
inactive: [1] 0.985 | Shigella flexneri 0.963 | Vibrio cholerae 0.913 | [2] 0.979 | P. vulgatus RND KO 1 | P. vulgatus WT 1.01 | [3] 0.996 | [4] 0.986

CC(C)Cc1ccc([C@H](C)C(=O)O)cc1 [(S,+) Ibuprofen]
inactive: [1] 1.01 | Shigella flexneri 0.968 | Vibrio cholerae 0.95 | [2] 0.983 | P. vulgatus RND KO 0.989 | P. vulgatus WT 0.982 | [3] 0.994 | [4] 1

CC(N/C(=N\C#N)Nc1ccncc1)C(C)(C)C (stereo unspecified) [Pinacidil monohydrate]
inactive: [1] 0.991 | Shigella flexneri 1 | Vibrio cholerae 0.998 | [2] 0.982 | P. vulgatus RND KO 1.07 | P. vulgatus WT 1.06 | [3] 1.01 | [4] 0.976

CC(N)C12CC3CC(CC(C3)C1)C2 (stereo unspecified) [Rimantadine hydrochloride]
inactive: [1] 0.99 | Shigella flexneri 0.987 | Vibrio cholerae 0.985 | [2] 0.869 | P. vulgatus RND KO 0.978 | P. vulgatus WT 0.983 | [3] 0.996 | [4] 0.989

CC(=O)OCC(=O)[C@@]1(O)CC[C@H]2[C@@H]3CCC4=CC(=O)CC[C@]4(C)[C@@]3(F)[C@@H](O)C[C@@]21C [Fludrocortisone acetate]
inactive: [1] 0.995 | Shigella flexneri 0.988 | Vibrio cholerae 1 | [2] 1 | P. vulgatus RND KO 1.02 | P. vulgatus WT 1.04 | [3] 1.02 | [4] 0.981

N=C(N)NC(=N)NCCc1ccccc1 [Phenformin hydrochloride]
inactive: [1] 1.01 | Shigella flexneri 0.995 | Vibrio cholerae 1.01 | [2] 0.987 | P. vulgatus RND KO 1.01 | P. vulgatus WT 1.04 | [3] 0.994 | [4] 0.986

C[C@]12CC[C@@H]3c4ccc(O)cc4C[C@@H](CCCCCCCCC[S+]([O-])CCCC(F)(F)C(F)(F)F)[C@H]3[C@@H]1CC[C@@H]2O (stereo partly specified) [Fulvestrant]
inactive: [1] 1.01 | Shigella flexneri 1.09 | Vibrio cholerae 1.01 | [2] 0.994 | P. vulgatus RND KO 1.05 | P. vulgatus WT 1.02 | [3] 1.02 | [4] 0.998

COC(=O)Nc1nc2cc(C(=O)c3cccs3)ccc2[nH]1 [Nocodazole]
inactive: [1] 1.01 | Shigella flexneri 1.02 | Vibrio cholerae 0.979 | [2] 1 | P. vulgatus RND KO 1.01 | P. vulgatus WT 1.02 | [3] 1.01 | [4] 0.975

CN1CCN(C(c2ccccc2)c2ccc(Cl)cc2)CC1 (stereo unspecified) [Chlorcyclizine hydrochloride]
inactive: [1] 1 | Shigella flexneri 0.993 | Vibrio cholerae 0.927 | [2] 0.984 | P. vulgatus RND KO 0.987 | P. vulgatus WT 0.963 | [3] 0.992 | [4] 0.958

CC(C)(C)C(=O)OCOC(=O)[C@@H]1N2C(=O)[C@@H](NC(=O)[C@H](N)c3ccccc3)[C@H]2SC1(C)C [Pivampicillin]
active: [2] 0.818
inactive: [1] 0.97 | Shigella flexneri 1.01 | Vibrio cholerae 0.987 | P. vulgatus RND KO 1.01 | P. vulgatus WT 1.02 | [3] 0.993 | [4] 1

COC(=O)C1=C(C)NC(C)=C(C(=O)OCCN(C)Cc2ccccc2)C1c1cccc([N+](=O)[O-])c1 (stereo unspecified) [Nicardipine hydrochloride]
inactive: [1] 1 | Shigella flexneri 1.01 | Vibrio cholerae 0.966 | [2] 1 | P. vulgatus RND KO 1.02 | P. vulgatus WT 0.977 | [3] 1.01 | [4] 0.901

CC(=O)c1ccc2c(c1)N(CCCN(C)C)c1ccccc1S2 [Acetopromazine maleate salt]
inactive: [1] 1 | Shigella flexneri 1 | Vibrio cholerae 0.888 | [2] 0.949 | P. vulgatus RND KO 0.984 | P. vulgatus WT 0.963 | [3] 1 | [4] 0.969

NC[C@H]1O[C@H](O[C@H]2[C@H](O)[C@@H](O[C@H]3O[C@H](CO)[C@@H](O)[C@H](N)[C@H]3O)[C@H](N)C[C@@H]2N)[C@H](N)C[C@@H]1O [Tobramycin]
active: [1] 0.888 | Shigella flexneri 0.794 | [2] 0.107
inactive: Vibrio cholerae 0.97 | P. vulgatus RND KO 1.03 | P. vulgatus WT 1.05 | [3] 0.969 | [4] 0.995

Clc1ccccc1C(c1ccccc1)(c1ccccc1)n1ccnc1 [Clotrimazole]
inactive: [1] 0.992 | Shigella flexneri 1.02 | Vibrio cholerae 0.932 | [2] 0.985 | P. vulgatus RND KO 0.952 | P. vulgatus WT 0.954 | [3] 0.995 | [4] 0.829

O=C(OCCOCCO)c1ccccc1Nc1cccc(C(F)(F)F)c1 [Etofenamate]
inactive: [1] 1.01 | Shigella flexneri 0.979 | Vibrio cholerae 0.977 | [2] 0.991 | P. vulgatus RND KO 0.832 | P. vulgatus WT 0.909 | [3] 1 | [4] 0.858

CCN1CCCC1CNC(=O)c1cc(S(N)(=O)=O)ccc1OC (stereo unspecified) [Sulpiride]
inactive: [1] 0.99 | Shigella flexneri 1 | Vibrio cholerae 1.01 | [2] 1.02 | P. vulgatus RND KO 0.992 | P. vulgatus WT 1.01 | [3] 1 | [4] 0.999

CCn1cc(C(=O)O)c(=O)c2cnc(N3CCCC3)nc21 [Piromidic acid]
active: Vibrio cholerae 0.0557 | [4] 0.0548
inactive: [1] 0.996 | Shigella flexneri 1.04 | [2] 0.983 | P. vulgatus RND KO 1.06 | P. vulgatus WT 1.03 | [3] 1.02

N=C(N)NCC1COC2(CCCCC2)O1 (stereo unspecified) [Guanadrel sulfate]
inactive: [1] 0.979 | Shigella flexneri 0.964 | Vibrio cholerae 0.983 | [2] 0.985 | P. vulgatus RND KO 0.965 | P. vulgatus WT 0.969 | [3] 0.994 | [4] 0.99

O=C(CCCCCCC(=O)Nc1ccccc1)NO [Vorinostat]
inactive: [1] 0.994 | Shigella flexneri 1.03 | Vibrio cholerae 0.996 | [2] 1.03 | P. vulgatus RND KO 1.01 | P. vulgatus WT 1.06 | [3] 0.997 | [4] 1

Oc1ncnc2[nH]ncc12 [Allopurinol]
inactive: [1] 0.996 | Shigella flexneri 1.03 | Vibrio cholerae 1.02 | [2] 1 | P. vulgatus RND KO 1.03 | P. vulgatus WT 1.04 | [3] 0.999 | [4] 0.99

Cc1c(C)c2c(c(C)c1O)CCC(C)(C(=O)O)O2 (stereo unspecified) [Trolox]
inactive: [1] 1 | Shigella flexneri 1.02 | Vibrio cholerae 0.995 | [2] 1.01 | P. vulgatus RND KO 0.996 | P. vulgatus WT 1.02 | [3] 1 | [4] 1

CCOC(=O)C1=C(C)NC(C)=C(C(=O)OC)C1c1cccc([N+](=O)[O-])c1 (stereo unspecified) [Nitrendipine]
inactive: [1] 1.04 | Shigella flexneri 1 | Vibrio cholerae 1.06 | [2] 1.01 | P. vulgatus RND KO 1.09 | P. vulgatus WT 1.04 | [3] 0.996 | [4] 0.982
